Data as given in ChEMBL document CHEMBL1157539, “Thousands of chemical starting points for antimalarial lead identification” (Nature, 2010).
Out of some 13,000 compounds screened, fewer than 10 showed an effect of 50% or more. Only a sample is shown.

System: Plasmodium falciparum
Test: GSK_TCMDC: Inhibition of Plasmodium falciparum 3D7 LDH activity, using an LDH reporter assay. Test compounds present at 2uM
Type: functional, organism-based

Row | Compound | inhibition
1 | Nc1ncc(-c2ccc3nccc(-c4ccncc4)c3c2)cc1S(=O)(=O)N1CCCCC1 | 3%
2 | Cc1cc(NCC(c2ccccc2)c2ccccc2)nc(NCC2CCCCC2)n1 | 3%
3 | N#Cc1cccc(C(=O)Nc2ccc(-c3ccc(CN4CCCC4)cc3)cc2)c1 | 0%
4 | Cc1[nH]c(C)c(-c2ccc(OCc3cc(F)cc(F)c3)nc2)c(=O)c1Cl | 0%
5 | CC(=O)Nc1ccc(CCNC(C)Cc2ccc(C(=O)Nc3ccc(CC(C)NCCc4cccc(Cl)c4)cc3)cc2)cc1 (stereo not given) | 0%
6 | c1cc(-c2ccc(CNCCCN3CCOCC3)cc2)cc(-c2nc3ccccc3[nH]2)c1 | 0%
7 | Clc1ccccc1C=NN=c1cc[nH]c2ccccc12 | 0%
8 | O=C1CCCN1CCCNCc1ccc(-c2ccc(-c3nc4cc(F)ccc4[nH]3)cc2)cc1 | 0%
9 | Cc1[nH]c(C)c(-c2ccc(C#Cc3ccc(F)cc3F)cc2)c(=O)c1Br | 0%
10 | COc1ccc(OC)c(-c2ccc(=O)n(CC(=O)Nc3cccc4ccccc34)n2)c1 | 3%
11 | CC(C)(C)c1ccc(CNC(=O)/C=C/c2ccc(-c3nc4cc(C(C)(C)C)ccc4[nH]3)cc2)cc1 | 0%
12 | CN(C)CCCN1CCN(Cc2ccc(-c3ccc(-c4nc5ccccc5[nH]4)s3)cc2)CC1 | 4%
13 | CC(C)Nc1nc(NCCc2c[nH]cn2)nc(Nc2ccc(Oc3ccccc3)cc2)n1 | 1%
14 | CN1CCC(NC(=O)c2cc(Oc3ccc4c(c3)CCN4C(=O)Nc3cccc(C(F)(F)F)c3)ccn2)CC1 | 0%
15 | FC(F)(F)COc1c(CCNCCCCNCCc2ccc3ccccc3c2OCC(F)(F)F)ccc2ccccc12 | 0%
16 | CN(CCN)Cc1cccc(-c2cccc(-c3nc4cc(C(F)(F)F)ccc4[nH]3)c2)c1 | 0%
17 | CC(C)CCCC(C)NC[C@@H](O)[C@H](Cc1ccccc1)NC(=O)c1cc(N2CCCC2=O)cc(N(c2ccccc2)S(C)(=O)=O)c1 (stereo not given in full) | 0%
18 | ON=C(c1nc2ccccc2[nH]1)c1nc2ccccc2[nH]1 | 6%
19 | O=S(=O)(NCCN1CCCC1)c1cccc(-c2ccc(CNCc3ccsc3)cc2)c1 | 6%
20 | COc1cccc(CCc2nc3c(N4CCC(Cc5ccccc5)CC4)cccc3n2CC2CNCCO2)c1 (stereo not given) | 4%
21 | CCN(CC)CCN(Cc1ccc(-c2ccc(C(F)(F)F)cc2)cc1)C(=O)Cn1c(CCc2ccc(F)c(C#N)c2)nc(=O)c2ccccc21 | 0%
22 | CCc1c(CCNCCCCCCNCCc2ccc(Br)cc2)ccc(O)c1O | 0%
23 | Nc1c2c(nc3ccc(Oc4ccc(Cl)cc4)cc13)CCCC2 | 0%
24 | Cc1cc(N[C@@H](Cc2ccccc2)C(=O)NCc2cccs2)nc(NCCc2ccccn2)n1 | 0%
25 | COc1cc(C=CC(=O)N2CCC(CCN3CCC(c4c[nH]c5ccccc45)CC3)CC2)cc(OC)c1 | 0%
26 | COc1cc2nc(N3CCC(CNC(=O)c4ccc(NC(=O)c5ccc(Cl)cc5)cc4)CC3)nc(N)c2cc1OC | 0%
27 | CCNC1=NC2=C(CC(C(C)(C)C)CC2)C2(CCC(C(C)(C)C)CC2)S1 (stereo not given) | 4%
28 | Cc1ccc(Cc2c[nH]c(NCCSCc3ccc(CN4CCOCC4)o3)nc2=O)cn1 | 0%

Row | Compound | inhibition
29 | Cc1cc(-c2c[nH]c3ncc(-c4cccc5ncccc45)cc23)ccc1C(=O)O | 0%
30 | Cc1cccc2nc(-c3ccc(-c4ccc(CN5CCCCC5)cc4)cc3)[nH]c12 | 0%
31 | Cc1cc(I)ccc1Nc1nc2nonc2nc1Nc1ccc(I)cc1C | 0%
32 | CS(=O)(=O)c1ccc(CNCc2ccc(-c3cccc(-c4nc5cc(C(F)(F)F)ccc5[nH]4)c3)cc2)cc1 | 8%
33 | Fc1ccc(C=NN=c2cc[nH]c3ccccc23)cc1 | 4%
34 | COc1ccc(OCCCCON2C(=N)N=C(N)NC2(C)C)cc1 | 4%
35 | COc1cccc(CCN(Cc2ccccc2-c2ccc(CNC3CC(C)(C)NC(C)(C)C3)cc2)C(=O)NC2CCCCC2)c1 | 0%
36 | N#Cc1ccc(N2C[C@@H](OCc3ccccc3)C[C@H]2C(=O)NCCC(c2ccccc2)c2ccccc2)c2ccccc12 | 0%
37 | CCCCCCOc1ccc(C(=O)N(Cc2ccccc2)c2c(-c3ccccc3)nc3cc(C)ccn23)cc1 | 3%
38 | CCc1cccc2sc(N3CCN(C(=O)c4ccc([N+](=O)[O-])o4)CC3)nc12 | 0%
39 | CCOc1c(CCNCCCCNCCc2ccc3ccccc3c2OCC)ccc2ccccc12 | 0%
40 | CN1CCC(Oc2ccc(CN3CC[C@H](NC(=O)c4ccc(Cl)c(F)c4)C3)c3ccccc23)C1 (stereo not given in full) | 3%
41 | CCN(CC)CCN(Cc1ccc(-c2ccc(C(F)(F)F)cc2)cc1)C(=O)Cn1c(CCc2ccccc2F)nc(=O)c2ccccc21 | 0%
42 | Cc1cccc2nc(-c3cccc(-c4ccc(NC(=O)c5ccoc5)cc4)c3)[nH]c12 | 0%
43 | O=c1cc(NCCCNCc2cccc(OC(F)(F)F)c2)[nH]c2ccccc12 | 0%
44 | O=C(Nc1ccc2c(c1)CCC2)N[C@H]1CCN(Cc2ccc(OCCCN3CCCCC3)cc2)C1 | 0%
45 | CCN1CCC(N(Cc2ccc(-c3ccc(C(F)(F)F)s3)cc2)C(=O)Cn2c(CCc3cccc(F)c3F)nc(=O)c3ccccc32)CC1 | 7%
46 | Fc1ccc2[nH]c(-c3cccc(-c4ccc(CNCc5cnn(-c6ccccc6)n5)cc4)c3)nc2c1 | 0%
47 | CNCCNCc1ccc(-c2ccc(-c3nc4cc(F)ccc4[nH]3)cc2)cc1 | 4%
48 | O=C1C(=Cc2c(O)ccc3ccccc23)SC(=NCc2ccccc2)N1Cc1ccccc1 | 0%
49 | COC(=O)c1cccc(CNCc2cccc(-c3ccc(-c4nc5cccc(C)c5[nH]4)s3)c2)c1 | 1%
50 | CCN1CCC(N(Cc2ccc(-c3ccc(C(F)(F)F)cc3)cc2)C(=O)Cn2c(CCc3cccc(F)c3F)nc(=O)c3ccccc32)CC1 | 3%
51 | Cc1cccc2nc(-c3cccc(-c4ccc(NC(=O)c5cnccc5C(F)(F)F)cc4)c3)[nH]c12 | 0%
52 | CCOC(=O)NC1=NC(C)(C)N(OCCCOc2ccc(C)cc2C)C(NC(=O)OCC)=N1 | 7%
53 | CS(=O)(=O)c1cc2c(Nc3ccc(N4CCOCC4)cc3)c(C(N)=O)cnc2cc1Br | 0%
54 | COc1ccc2nccc(N3CCC(CCNCc4cc5c(cn4)OCCO5)CC3)c2c1 | 6%
55 | O=C(Nc1cccc(F)c1)N1CCC(CN2CCOC(c3ccccc3)(c3ccccc3)C2)CC1 | 7%
